Bioassay records as filed in PubChem BioAssay.
Most compounds without a hit are left out; they make up all but 5.7% or so of the library.
DAX1 inh-1: DAX1 (NR0B1) inhibitors, primary screen, cell-based, HEK293, Gal4-DAX1, luciferase luminescence; HEK293 Gal4-DAX1 luciferase reporter; inhibition, % at 6.75 µM; 340,000 compounds, 0.99% hits;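 active = inhibition above the mean over all tested compounds plus 3 SD, cut at about 4.2% in these data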;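 note: inhibition shows as a rise in luminescence from relieved DAX1 repression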
hgDAF-12 ag: H. glycines DAF-12 receptor agonists, primary screen, cell-based, luminescence, HEK293, GAL4 fusion, UAS-luciferase; HEK293 GAL4-hgDAF12 UAS-luciferase reporter, agonist luminescence; normalized to butyrate control; activation, % at 6.8 µM; 370,000 compounds, 1.8% hits;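 active = activation above a cutoff set at the mean of all screened compounds plus 3 SD, cut at about 10% in these data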
DAX1 inh-2: DAX1 (NR0B1) inhibitors on StAR promoter, primary screen, cell-based, luminescence, SF-1 (NR5A1), full-length DAX-1; HEK293T StAR-luciferase reporter, SF-1/DAX-1 repression relief; inhibition, % at 6.8 µM; 370,000 compounds, 1.1% hits; AID 652010, 2013;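 active = inhibition above the mean over all tested compounds plus 3 SD, cut at about 3.6% in these data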;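 note: higher inhibition means more luminescence from relief of DAX-1 repression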
ssDAF-12 act: S. stercoralis DAF-12 nuclear receptor activators, primary screen, cell-based, luminescence, HEK293, GRIP1 co-expression, lit1-tk-luc. Nuclear hormone receptor DAF-12 (Strongyloides stercoralis). HEK293 ssDAF-12/GRIP1 lit1-tk-luc reporter; % of 3 µM dafachronic acid response. 370,000 compounds, 1% hits. AID 652126, 2013. activation, % at 6.8 µM;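 active = activation above the mean over all tested compounds plus 3 SD, cut at about 0.9% in these data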
AHR act: AHR activators, primary screen, cell-based, luminescence, luciferase reporter, human. 320,000 compounds, 2.5% hits. AID 2796, 2010. activation, % at 5 µM. AHR-responsive luciferase reporter cells; in the data active = activation above about 47%
Target sequence (P35869 whole entry, looked up): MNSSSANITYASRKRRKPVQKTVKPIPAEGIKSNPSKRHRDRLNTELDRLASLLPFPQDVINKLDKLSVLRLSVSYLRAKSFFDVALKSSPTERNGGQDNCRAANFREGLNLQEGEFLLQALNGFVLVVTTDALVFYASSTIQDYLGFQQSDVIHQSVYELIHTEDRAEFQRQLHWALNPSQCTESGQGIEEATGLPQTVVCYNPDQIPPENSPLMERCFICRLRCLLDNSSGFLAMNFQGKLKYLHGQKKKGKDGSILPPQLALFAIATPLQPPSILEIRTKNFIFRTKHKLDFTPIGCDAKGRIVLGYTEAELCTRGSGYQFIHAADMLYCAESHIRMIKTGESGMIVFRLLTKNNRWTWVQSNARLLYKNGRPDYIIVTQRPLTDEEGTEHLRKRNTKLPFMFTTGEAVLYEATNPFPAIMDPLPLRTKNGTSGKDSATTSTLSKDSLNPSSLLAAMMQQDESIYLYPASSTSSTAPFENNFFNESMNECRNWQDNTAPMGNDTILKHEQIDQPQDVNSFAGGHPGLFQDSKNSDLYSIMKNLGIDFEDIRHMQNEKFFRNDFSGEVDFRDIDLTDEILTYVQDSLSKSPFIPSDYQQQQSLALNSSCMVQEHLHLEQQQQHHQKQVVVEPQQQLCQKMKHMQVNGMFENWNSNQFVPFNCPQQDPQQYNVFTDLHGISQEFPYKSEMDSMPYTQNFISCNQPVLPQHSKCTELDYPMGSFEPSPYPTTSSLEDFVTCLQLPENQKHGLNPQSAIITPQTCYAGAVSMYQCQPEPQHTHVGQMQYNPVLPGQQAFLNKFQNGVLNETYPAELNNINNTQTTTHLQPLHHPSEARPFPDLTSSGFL
hcDAF12 agonist: H. contortus DAF-12 nuclear receptor activators, primary screen, cell-based, luminescence, HEK293, lit1-tk-luc reporter. 370,000 compounds, 1.4% hits. HEK293 hcDAF-12 lit1-tk-luc reporter; 0% DMSO, 100% Δ7-dafachronic acid. activation, % at 6.8 µM. AID 652067, 2013;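 active = activation above the mean of all tested compounds plus 3 SD, cut at about 5.5% in these data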
A number is an active result; n = inactive; x = not tested or not shown.

SMILES	DAX1 inh-1	hgDAF-12 ag	DAX1 inh-2	ssDAF-12 act	AHR act	hcDAF12 agonist
O=C(COC(=O)c1cnccn1)c1ccc(Cl)c([N+](=O)[O-])c1	n	n	n	n	n	n
CNc1nnc(-c2ccc(N(C)C)cc2)s1	n	10.9	5.8	n	n	n
COc1cccc(NC(=S)NCc2ccncc2)c1	n	n	n	n	n	n
CCC(C)c1ccc(O)c(NC(=O)c2cccnc2)c1 (configuration not stated)	n	n	n	n	60	n
CN(CC(=O)Nc1ccccc1Cl)C(=O)CSc1nnc(-c2ccco2)o1	n	n	n	n	n	n
Cc1cc(-c2cccc([N+](=O)[O-])c2)nc2ccccc12	n	n	n	n	n	n
NC(=O)C1Cc2ccccc2CN1C(=O)c1cccc(Oc2ccccc2)c1 (configuration not stated)	n	n	n	n	n	n
Cn1cc(C(=O)c2ccc(Cl)cc2Cl)cc1C(=O)O	n	n	n	n	n	n
COC(=O)[C@H]1C2CCC(C(=O)OC)(CC2)[C@H]1C(=O)OC	n	n	n	n	n	n
O=C(NC1=NCCS1)c1cccs1	n	n	n	n	n	n
COc1cccc(NC(=O)CN(C2=NC3CS(=O)(=O)CC3S2)c2cccc(C)c2)c1 (configuration not stated)	n	n	n	1.2	n	n
O=[N+]([O-])c1cc(-c2cnc3ccccc3n2)ccc1Oc1ccc(Cl)cc1	n	n	n	1.1	49.8	n
COc1ccc(OC)c(CNC(=O)C2CCCN(C(=O)N(C)C)C2)c1 (configuration not stated)	n	n	n	n	n	n
Clc1ccc(-c2nnc(-c3ccccc3)c(-c3ccccc3)n2)cc1	n	n	n	n	n	n
N#C/C(=C(/O)c1cccs1)c1nc2ccccc2[nH]1	n	n	n	n	54	n
CCOc1ccccc1NS(=O)(=O)c1ccc2oc(=O)ccc2c1	n	n	n	n	n	n
COc1cccc(-c2nnc3sc(-c4ccco4)nn23)c1	4.2	n	n	n	n	n
CC(=O)c1cccc(NC(=O)/C(=C\c2cccnc2)NC(=O)c2ccc(C)cc2)c1	n	n	n	n	n	n
OCCN(CC#CC(O)(c1ccccc1)C1CCCCC1)CCO (configuration not stated)	n	n	n	n	n	n
CCOC(=O)c1c(NC(=O)CSc2nnc(-c3ccccc3C)n2C)sc(C(C)=O)c1C	n	n	n	n	n	n
Cn1c(=O)[nH]c(=O)c2c1nc(SCCO)n2Cc1ccccc1Cl	n	n	n	n	n	n
CC1(C)CC(=O)/C(=N/Nc2ccc(Cl)cc2)CO1	4.5	11.0	n	n	n	n
Cc1cc(C)c(C(CC(=O)c2cccs2)C(C#N)C#N)c(C)c1 (configuration not stated)	n	n	n	n	58	n
Oc1ccc(-c2csc(-c3ccccc3)n2)cc1O	n	n	n	n	n	n
O=C(CCl)Nc1c[nH]c(=O)[nH]c1=O	n	n	n	n	x	n
SMILES	DAX1 inh-1	hgDAF-12 ag	DAX1 inh-2	ssDAF-12 act	AHR act	hcDAF12 agonist
Cc1c(-c2nc(-c3ccncc3)no2)cccc1[N+](=O)[O-]	n	n	n	n	65	n
CC(=O)N1N=C(c2cccs2)CC1c1cccs1 (configuration not stated)	n	n	n	n	n	n
CSc1ccc(/C=C/c2cc(=O)c3ccccc3[nH]2)cc1	n	n	n	n	56	n
COc1ccc(CNC(=O)Cn2ncn3cccc3c2=O)cc1	x	n	n	n	71	n
O=C(NC1CCN(C(=O)c2cccc([N+](=O)[O-])c2)CC1)c1ccccc1	n	n	n	n	n	n
CCc1ccc2nc3nc(C)cc(C)c3c(N)c2c1	n	n	n	n	68	n
O=C(c1cc2cc(Cl)ccc2oc1=O)N1CCCCCCC1	4.5	n	n	n	n	n
CC(=O)c1c(C)[nH]c(C(=O)CSc2nnc(C)s2)c1C	n	n	n	n	67.7	n
O=C(Cc1ccccc1)NC(=S)Nc1cc(C(F)(F)F)ccc1Cl	n	n	n	n	n	n
Cc1[nH]c2ccccc2c1C1(O)C(=O)N(C(C)C)c2ccccc21 (configuration not stated)	n	n	n	n	n	5.8
Cc1nc(S(=O)(=O)c2ccc(Cl)cc2)nc2c1CCC2	n	n	n	n	n	n
CN(CC(=O)Nc1c(Cl)cccc1Cl)C(=O)Cc1ccc(S(=O)(=O)N2CCOCC2)s1	n	n	n	n	n	n
O=C(CSc1nccc(-c2cccs2)n1)Nc1cccc(Cl)c1Cl	n	n	n	1.1	n	n
O=C(C[C@H]1C=C[C@@H](NC(=O)Cc2cccnc2)[C@@H](CO)O1)NCc1ccc2c(c1)OCO2	x	n	n	n	x	n
COc1ccccc1C(=O)NNC(=O)c1ccc2ccccc2c1	n	n	n	n	n	n
CCCCCCn1cc(CN2CC(N(C)CC)CS2(=O)=O)nn1 (configuration not stated)	x	n	3.7	n	x	n
COc1ccc(-c2nc3ccccn3c2CN2CCN(c3ccccc3F)CC2)cc1	4.4	n	n	n	n	n
Fc1ccc(-c2csc(-c3cccnc3)n2)cc1F	n	n	n	n	68	n
Cn1c(SCc2ccccc2)nnc1-c1ccc(O)cc1	n	n	n	0.9	n	n
COC(=O)c1ccc2nc(-c3ccc(C)cc3)c(CC(C)(C)C)n2c1	x	n	n	n	x	n
Cc1c(C(N)=O)c(N)c(C(=O)c2ccccc2)n1-c1ccccc1	5.0	n	n	n	n	n
COc1ccc(NC(=O)Nc2ccc3[nH]ccc3c2)cc1	x	n	n	n	n	n
Cc1ccc(Oc2ccc(NC(=O)CCC(=O)OCC(=O)c3cccs3)cc2)cc1C	4.5	n	n	n	n	n
COc1ccc(/C=C/C(=O)NCCc2nc3ccccc3[nH]2)cc1	x	n	n	1.1	n	n
Cc1ccc(NCC(=O)N/N=C\c2ccc[nH]2)cc1	x	n	n	n	62	n
Cc1ccc(C(=O)OCC(=O)Nc2cc(C(C)(C)C)no2)c(C)c1	n	n	3.6	n	n	n
COc1ccc(N(C)C(=O)c2cc3c(s2)-c2ccc(Cl)cc2S(=O)(=O)C3)c(OC)c1	n	n	n	n	n	n
O=C(CSc1nc2ccccc2s1)N1N=C(c2cccs2)CC1c1ccc(F)cc1 (configuration not stated)	n	n	n	n	n	n
O=C(O)c1ccc(Cl)cc1Nc1nc2cc(Cl)ccc2o1	n	n	n	n	59	n
